# Measurements from paper PMC11062922 (Nature Chemical Biology, 2023).
# Read-outs that look alike come from different tables or passages of the source.
# Assays:
# CDK16 = system: CDK16; parameters: species or system human, MV4-11 + K-562 + COLO205 + SK-N-BE2 + OVCAR-8; details: read-out: apparent Kd; compound concentrations:100 nM and 1000 nM (sheet 'Samples'); n = 1
# CDK17 = system: CDK17; parameters: species or system human, MV4-11 + K-562 + COLO205 + SK-N-BE2 + OVCAR-8; details: read-out: apparent Kd; compound concentrations:100 nM and 1000 nM (sheet 'Samples'); n = 1
# CDK2 = system: CDK2; parameters: species or system human, MV4-11 + K-562 + COLO205 + SK-N-BE2 + OVCAR-8; details: read-out: apparent Kd; compound concentrations:100 nM and 1000 nM (sheet 'Samples'); n = 1
# CSNK2A1;CSNK2A3 = system: CSNK2A1;CSNK2A3; parameters: species or system human, MV4-11 + K-562 + COLO205 + SK-N-BE2 + OVCAR-8; details: read-out: apparent Kd; compound concentrations:100 nM and 1000 nM (sheet 'Samples'); n = 1
# CSNK2A2 = system: CSNK2A2; parameters: species or system human, MV4-11 + K-562 + COLO205 + SK-N-BE2 + OVCAR-8; details: read-out: apparent Kd; compound concentrations:100 nM and 1000 nM (sheet 'Samples'); n = 1
# ERCC2 = system: ERCC2; parameters: species or system human, MV4-11 + K-562 + COLO205 + SK-N-BE2 + OVCAR-8; details: read-out: apparent Kd; compound concentrations:100 nM and 1000 nM (sheet 'Samples'); n = 1
# MYLK3 = system: MYLK3; parameters: species or system human, MV4-11 + K-562 + COLO205 + SK-N-BE2 + OVCAR-8; details: read-out: apparent Kd; compound concentrations:100 nM and 1000 nM (sheet 'Samples'); n = 1
# Q6ZSR9 = Q6ZSR9 (human, UniProt Q6ZSR9); parameters: species or system MV4-11 + K-562 + COLO205 + SK-N-BE2 + OVCAR-8; details: read-out: apparent Kd; compound concentrations:100 nM and 1000 nM (sheet 'Samples'); n = 1
# Chain of Q6ZSR9 (Q6ZSR9 whole entry, looked up): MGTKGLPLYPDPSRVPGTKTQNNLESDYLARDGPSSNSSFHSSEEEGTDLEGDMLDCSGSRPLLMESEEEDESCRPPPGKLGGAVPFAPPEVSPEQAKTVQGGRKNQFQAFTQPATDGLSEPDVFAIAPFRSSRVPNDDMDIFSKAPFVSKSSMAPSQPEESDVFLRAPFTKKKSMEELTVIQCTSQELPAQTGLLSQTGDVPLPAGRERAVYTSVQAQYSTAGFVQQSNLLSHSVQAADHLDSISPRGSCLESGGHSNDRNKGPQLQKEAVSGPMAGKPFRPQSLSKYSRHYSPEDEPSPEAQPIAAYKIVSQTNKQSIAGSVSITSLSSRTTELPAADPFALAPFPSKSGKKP
# TTK = system: TTK; parameters: species or system human, MV4-11 + K-562 + COLO205 + SK-N-BE2 + OVCAR-8; details: read-out: apparent Kd; compound concentrations:100 nM and 1000 nM (sheet 'Samples'); n = 1
# CDK7 = system: CDK7; parameters: species or system human, MV4-11 + K-562 + COLO205 + SK-N-BE2 + OVCAR-8; details: read-out: apparent Kd; compound concentrations:100 nM and 1000 nM (sheet 'Samples'); n = 1
# MAPK10 = system: MAPK10; parameters: species or system human, MV4-11 + K-562 + COLO205 + SK-N-BE2 + OVCAR-8; details: read-out: apparent Kd; compound concentrations:100 nM and 1000 nM (sheet 'Samples'); n = 1
# MAPK14 = system: MAPK14; parameters: species or system human, MV4-11 + K-562 + COLO205 + SK-N-BE2 + OVCAR-8; details: read-out: apparent Kd, n = 1
# MAPK9 = system: MAPK9; parameters: species or system human, MV4-11 + K-562 + COLO205 + SK-N-BE2 + OVCAR-8; details: read-out: apparent Kd; compound concentrations:100 nM and 1000 nM (sheet 'Samples'); n = 1
# MAPKAPK2 = system: MAPKAPK2; parameters: species or system human, MV4-11 + K-562 + COLO205 + SK-N-BE2 + OVCAR-8; details: read-out: apparent Kd; compound concentrations:100 nM and 1000 nM (sheet 'Samples'); n = 1
# NLK = system: NLK; parameters: species or system human, MV4-11 + K-562 + COLO205 + SK-N-BE2 + OVCAR-8; details: read-out: apparent Kd; compound concentrations:100 nM and 1000 nM (sheet 'Samples'); n = 1
# PIP4K2C = system: PIP4K2C; parameters: species or system human, MV4-11 + K-562 + COLO205 + SK-N-BE2 + OVCAR-8; details: read-out: apparent Kd; compound concentrations:100 nM and 1000 nM (sheet 'Samples'); n = 1
# PRKAA2 = system: PRKAA2; parameters: species or system human, MV4-11 + K-562 + COLO205 + SK-N-BE2 + OVCAR-8; details: read-out: apparent Kd; compound concentrations:100 nM and 1000 nM (sheet 'Samples'); n = 1
# TNK2 = system: TNK2; parameters: species or system human, MV4-11 + K-562 + COLO205 + SK-N-BE2 + OVCAR-8; details: read-out: apparent Kd; compound concentrations:100 nM and 1000 nM (sheet 'Samples'); n = 1
# CDK6 = system: CDK6; parameters: species or system human, MV4-11 + K-562 + COLO205 + SK-N-BE2 + OVCAR-8; details: read-out: apparent Kd; compound concentrations:100 nM and 1000 nM (sheet 'Samples'); n = 1
# CDKL5 = system: CDKL5; parameters: species or system human, MV4-11 + K-562 + COLO205 + SK-N-BE2 + OVCAR-8; details: read-out: apparent Kd; compound concentrations:100 nM and 1000 nM (sheet 'Samples'); n = 1
# DJA1 = system: T1, DJA1; parameters: species or system human, MV4-11 + K-562 + COLO205 + SK-N-BE2 + OVCAR-8; details: read-out: apparent Kd; compound concentrations:100 nM and 1000 nM (sheet 'Samples'); n = 1
# T1 construct: gene DNAJA1
# DYRK1A = system: DYRK1A; parameters: species or system human, MV4-11 + K-562 + COLO205 + SK-N-BE2 + OVCAR-8; details: read-out: apparent Kd; compound concentrations:100 nM and 1000 nM (sheet 'Samples'); n = 1
# CLK1 = system: CLK1; parameters: species or system human, MV4-11 + K-562 + COLO205 + SK-N-BE2 + OVCAR-8; details: read-out: apparent Kd; compound concentrations:100 nM and 1000 nM (sheet 'Samples'); n = 1
# CLK2 = system: CLK2; parameters: species or system human, MV4-11 + K-562 + COLO205 + SK-N-BE2 + OVCAR-8; details: read-out: apparent Kd; compound concentrations:100 nM and 1000 nM (sheet 'Samples'); n = 1
# CLK4 = system: CLK4; parameters: species or system human, MV4-11 + K-562 + COLO205 + SK-N-BE2 + OVCAR-8; details: read-out: apparent Kd; compound concentrations:100 nM and 1000 nM (sheet 'Samples'); n = 1
# GAK = system: GAK; parameters: species or system human, MV4-11 + K-562 + COLO205 + SK-N-BE2 + OVCAR-8; details: read-out: apparent Kd; compound concentrations:100 nM and 1000 nM (sheet 'Samples'); n = 1
# MAPK8 = system: MAPK8; parameters: species or system human, MV4-11 + K-562 + COLO205 + SK-N-BE2 + OVCAR-8; details: read-out: apparent Kd; compound concentrations:100 nM and 1000 nM (sheet 'Samples'); n = 1
# PTK2B = system: PTK2B; parameters: species or system human, MV4-11 + K-562 + COLO205 + SK-N-BE2 + OVCAR-8; details: read-out: apparent Kd; compound concentrations:100 nM and 1000 nM (sheet 'Samples'); n = 1
# PTK2 = system: PTK2; parameters: species or system human, MV4-11 + K-562 + COLO205 + SK-N-BE2 + OVCAR-8; details: read-out: apparent Kd; compound concentrations:100 nM and 1000 nM (sheet 'Samples'); n = 1
# TNK1 = system: TNK1; parameters: species or system human, MV4-11 + K-562 + COLO205 + SK-N-BE2 + OVCAR-8; details: read-out: apparent Kd; compound concentrations:100 nM and 1000 nM (sheet 'Samples'); n = 1
structure (smiles),measurement,setting,value
NS(=O)(=O)c1ccc(N/N=C2\C(=O)Nc3ccc(C(=O)NCc4ccncc4)cc32)cc1 [GSK300657X],potency estimated from few doses,CDK16,486 nM
same,potency estimated from few doses,CDK17,957 nM
same,potency estimated from few doses,CDK2,567 nM
same,potency estimated from few doses,CSNK2A1;CSNK2A3,1460 nM
same,potency estimated from few doses,CSNK2A2,771 nM
same,potency estimated from few doses,ERCC2,2250 nM
same,potency estimated from few doses,MYLK3,1620 nM
same,potency estimated from few doses,Q6ZSR9,2140 nM
same,potency estimated from few doses,TTK,2100 nM
Cl.Cn1c(=O)c(Oc2ccccc2)cc2cnc(NC3CCOCC3)nc21 [RO3304757-001],potency estimated from few doses,CDK7,1310 nM
same,potency estimated from few doses,ERCC2,1500 nM
same,potency estimated from few doses,MAPK10,984 nM
same,potency estimated from few doses,"MAPK14; compound concentrations: 100 nM and 1000 nM (sheet 'Samples'), CATDS: 0.27428845343206798",68.9 nM
same,potency estimated from few doses,MAPK9,349 nM
same,potency estimated from few doses,MAPKAPK2,64.7 nM
same,potency estimated from few doses,NLK,148 nM
same,potency estimated from few doses,PIP4K2C,896 nM
same,potency estimated from few doses,PRKAA2,1770 nM
same,potency estimated from few doses,TNK2,1160 nM
O=C(Nc1n[nH]c2cc(-c3ccsc3)ccc12)C1CC1 [SB-732932_KCGS],potency estimated from few doses,CDK6,1430 nM
same,potency estimated from few doses,CDKL5,1820 nM
same,potency estimated from few doses,DJA1,2070 nM
same,potency estimated from few doses,DYRK1A,1670 nM
same,potency estimated from few doses,MAPK14; compound concentrations:100 nM and 1000 nM (sheet 'Samples'),1560 nM
COc1cc(N2CCN(C(C)C)CC2)ccc1Nc1nc(Nc2ccc(F)cc2C(=O)NC[C@@H](O)CO)c2cc[nH]c2n1 [GSK1392956A],potency estimated from few doses,CLK1,415 nM
same,potency estimated from few doses,CLK2,811 nM
same,potency estimated from few doses,CLK4,684 nM
same,potency estimated from few doses,GAK,50.4 nM
same,potency estimated from few doses,MAPK10,92.1 nM
same,potency estimated from few doses,MAPK8,140 nM
same,potency estimated from few doses,MAPK9,531 nM
same,potency estimated from few doses,PTK2B,188 nM
same,potency estimated from few doses,PTK2,370 nM
same,potency estimated from few doses,TNK1,577 nM
same,potency estimated from few doses,TTK,53 nM
